Of roughly 7,900 targets only a part is listed; those with a hit were picked by preference. About 0.6% of all pairs of compound and target were hits.
What was measured:
Assay in all cases: log2 fold change, soluble protein after heating vs DMSO (PISA); higher = thermal stabilisation; K562 cells, 10 uM, 30 min; active = over 0.2 and 3.5 SD of the protein, either way, in both replicates (recomputed)
[1] = compound: Cc1ccc(NC(=O)c2ccc(CN3CC[C@H](N(C)C)C3)c(C(F)(F)F)c2)cc1Nc1nccc(-c2cncnc2)n1 [bafetinib]
In short: (§1)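 Soluble protein was quantified by TMTpro 16plex LC-MS/MS after channel sums were equalised. It was obtained as the supernatant after 21,000xg for 90 min from pooled aliquots of K562 cells (2×10^6 cells/mL, 10 μM compound, 30 min) heated for 3 min across 48°C-58°C and extracted in PBS with 0.5% NP-40 at 4°C. Thermal stability values are relative to control samples and come from duplicates. They are given as log2 fold changes.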

[2] = compound: Cc1cccc(CC(=O)N2CCc3c2ccc(-c2cn(C)c4ncnc(N)c24)c3F)n1
In short: as §1

[3] = compound: Cc1cn(-c2cc(NC(=O)c3ccc(C)c(Nc4nccc(-c5cccnc5)n4)c3)cc(C(F)(F)F)c2)cn1 [nilotinib]
In short: as §1

[4] = compound: Cc1nc(Nc2n[nH]c3c2CN(C(=O)N[C@H](CN(C)C)c2ccccc2)C3(C)C)c2sccc2n1
In short: as §1

[5] = compound: Cc1nc(Nc2ncc(C(=O)Nc3c(C)cccc3Cl)s2)cc(N2CCN(CCO)CC2)n1 [dasatinib]
In short: as §1

[6] = compound: Cc1ncc(-c2ccnc(Nc3ccc(S(C)(=O)=O)cc3)n2)n1C(C)C
In short: as §1

[7] = compound: Cn1cc(-c2ccc3c(c2)CCN3C(=O)Cc2cccc(C(F)(F)F)c2)c2c(N)ncnc21
In short: as §1

[8] = compound: Cn1cc(-c2ccc3nnc(C(F)(F)c4ccc5ncccc5c4)n3n2)cn1
In short: as §1

[9] = compound: Cn1cncc1[C@@](N)(c1ccc(Cl)cc1)c1ccc2c(c1)c(-c1cccc(Cl)c1)cc(=O)n2C [tipifarnib]
In short: as §1

[10] = compound: FC(F)(F)c1ccc(/C=C/c2nc(COc3ccc(CCCCn4ccnn4)cc3)co2)cc1 [mubritinib]
In short: as §1

[11] = compound: NC(=O)Nc1cc(-c2cccc(F)c2)sc1C(=O)N[C@H]1CCCNC1
In short: as §1

[12] = compound: NC(=O)c1cnc(N[C@@H]2CCCC[C@@H]2N)nc1Nc1cccc(-n2nccn2)c1
In short: as §1

[13] = compound: NC1(c2ccc(-c3nc4ccn5c(=O)[nH]nc5c4cc3-c3ccccc3)cc2)CCC1
In short: as §1

[14] = compound: NCC(=O)Nc1ccc(-n2nc(C(F)(F)F)cc2-c2ccc3c(ccc4ccccc43)c2)cc1
In short: as §1

[15] = compound: Nc1ccccc1NC(=O)c1ccc(CNC(=O)OCc2cccnc2)cc1 [entinostat]
In short: as §1

[16] = compound: O=C(CCCCCCC(=O)Nc1ccccc1)NO [vorinostat]
In short: as §1

[17] = compound: O=C(CCCCCCNC(=O)c1cnc(N(c2ccccc2)c2ccccc2Cl)nc1)NO [citarinostat]
In short: as §1

[18] = compound: O=C(O)c1ccc2c(c1)nc(Nc1cccc(Cl)c1)c1ccncc12 [silmitasertib]
In short: as §1

[19] = compound: O=C1NC(=O)C(c2cnc3ccccn23)=C1c1cn2c3c(cc(F)cc13)CN(C(=O)N1CCCCC1)CC2
In short: as §1

[20] = compound: c1cc(OCCN2CCCCC2)cc(-c2n[nH]c3ccc(-c4nnc[nH]4)cc23)c1
In short: as §1

Measured: log2 fold change

XPOT (UniProt O43592)
Sequence of UniProt O43592 (O43592 whole entry, looked up): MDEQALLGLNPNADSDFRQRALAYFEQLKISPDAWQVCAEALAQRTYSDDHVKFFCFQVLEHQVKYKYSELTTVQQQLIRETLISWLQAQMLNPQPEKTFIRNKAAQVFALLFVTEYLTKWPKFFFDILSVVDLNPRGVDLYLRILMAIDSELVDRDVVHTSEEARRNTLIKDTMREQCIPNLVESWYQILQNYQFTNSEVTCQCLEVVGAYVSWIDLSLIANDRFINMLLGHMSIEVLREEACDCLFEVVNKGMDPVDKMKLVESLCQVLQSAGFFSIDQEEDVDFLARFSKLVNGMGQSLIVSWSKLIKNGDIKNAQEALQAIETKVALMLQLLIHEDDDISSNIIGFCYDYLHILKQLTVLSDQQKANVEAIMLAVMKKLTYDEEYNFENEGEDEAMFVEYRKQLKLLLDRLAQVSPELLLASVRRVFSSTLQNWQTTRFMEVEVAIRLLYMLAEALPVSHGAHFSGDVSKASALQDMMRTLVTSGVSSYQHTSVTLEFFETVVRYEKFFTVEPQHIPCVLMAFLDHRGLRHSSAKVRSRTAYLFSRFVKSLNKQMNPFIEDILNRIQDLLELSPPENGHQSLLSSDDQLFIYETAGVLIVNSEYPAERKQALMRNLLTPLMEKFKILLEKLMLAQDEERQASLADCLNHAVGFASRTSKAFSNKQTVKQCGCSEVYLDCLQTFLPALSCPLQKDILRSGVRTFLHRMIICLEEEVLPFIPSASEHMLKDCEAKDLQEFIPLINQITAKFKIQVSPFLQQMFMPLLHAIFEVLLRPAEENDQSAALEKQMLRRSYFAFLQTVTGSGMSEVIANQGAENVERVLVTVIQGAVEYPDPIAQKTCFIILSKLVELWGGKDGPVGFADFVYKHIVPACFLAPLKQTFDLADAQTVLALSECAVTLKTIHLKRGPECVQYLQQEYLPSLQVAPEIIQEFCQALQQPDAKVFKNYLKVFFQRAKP
inactive: [1] -0.014 | [2] 0.013 | [3] -0.083 | [4] -0.012 | [5] -0.13 | [6] 0.083 | [7] -0.075 | [8] 0.066 | [9] -0.173 | [10] 0.077 | [11] -0.04 | [12] -0.103 | [13] -0.241 | [14] -0.061 | [15] 0.063 | [16] 0.031 | [17] 0.069 | [18] 0.134 | [19] 0.057 | [20] -0.047

VPS41 (UniProt P49754)
Sequence of UniProt P49754 (P49754 whole entry, looked up): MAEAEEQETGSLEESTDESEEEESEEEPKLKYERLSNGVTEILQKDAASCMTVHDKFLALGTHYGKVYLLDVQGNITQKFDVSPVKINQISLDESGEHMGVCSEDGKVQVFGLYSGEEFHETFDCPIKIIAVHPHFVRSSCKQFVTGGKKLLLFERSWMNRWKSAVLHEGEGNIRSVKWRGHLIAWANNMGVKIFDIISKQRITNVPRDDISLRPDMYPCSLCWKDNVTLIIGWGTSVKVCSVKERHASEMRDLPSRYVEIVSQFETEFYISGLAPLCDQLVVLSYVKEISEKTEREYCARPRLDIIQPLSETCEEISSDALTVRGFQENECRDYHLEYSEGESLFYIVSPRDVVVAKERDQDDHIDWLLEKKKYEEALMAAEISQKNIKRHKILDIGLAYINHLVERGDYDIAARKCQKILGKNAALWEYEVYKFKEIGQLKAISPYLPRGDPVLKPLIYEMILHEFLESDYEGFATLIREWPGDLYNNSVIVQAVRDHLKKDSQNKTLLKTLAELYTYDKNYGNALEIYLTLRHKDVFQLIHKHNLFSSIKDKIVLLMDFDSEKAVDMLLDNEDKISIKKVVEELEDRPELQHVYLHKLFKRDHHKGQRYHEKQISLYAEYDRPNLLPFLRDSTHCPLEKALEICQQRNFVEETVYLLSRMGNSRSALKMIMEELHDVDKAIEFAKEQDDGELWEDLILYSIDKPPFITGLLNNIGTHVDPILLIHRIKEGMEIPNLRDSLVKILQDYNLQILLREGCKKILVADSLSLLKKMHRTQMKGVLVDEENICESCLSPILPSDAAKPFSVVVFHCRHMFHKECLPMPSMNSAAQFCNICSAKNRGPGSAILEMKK
active: [13] -0.267
inactive: [1] -0.134 | [2] 0.034 | [3] -0.012 | [4] -0.039 | [5] -0.094 | [6] -0.03 | [7] 0 | [8] 0.013 | [9] -0.084 | [10] 0.08 | [11] -0.006 | [12] -0.163 | [14] -0.163 | [15] 0.083 | [16] 0.072 | [17] 0.082 | [18] -0.006 | [19] -0.046 | [20] -0.056

TMEM63B (UniProt Q5T3F8)
Sequence of UniProt Q5T3F8 (Q5T3F8 whole entry, looked up): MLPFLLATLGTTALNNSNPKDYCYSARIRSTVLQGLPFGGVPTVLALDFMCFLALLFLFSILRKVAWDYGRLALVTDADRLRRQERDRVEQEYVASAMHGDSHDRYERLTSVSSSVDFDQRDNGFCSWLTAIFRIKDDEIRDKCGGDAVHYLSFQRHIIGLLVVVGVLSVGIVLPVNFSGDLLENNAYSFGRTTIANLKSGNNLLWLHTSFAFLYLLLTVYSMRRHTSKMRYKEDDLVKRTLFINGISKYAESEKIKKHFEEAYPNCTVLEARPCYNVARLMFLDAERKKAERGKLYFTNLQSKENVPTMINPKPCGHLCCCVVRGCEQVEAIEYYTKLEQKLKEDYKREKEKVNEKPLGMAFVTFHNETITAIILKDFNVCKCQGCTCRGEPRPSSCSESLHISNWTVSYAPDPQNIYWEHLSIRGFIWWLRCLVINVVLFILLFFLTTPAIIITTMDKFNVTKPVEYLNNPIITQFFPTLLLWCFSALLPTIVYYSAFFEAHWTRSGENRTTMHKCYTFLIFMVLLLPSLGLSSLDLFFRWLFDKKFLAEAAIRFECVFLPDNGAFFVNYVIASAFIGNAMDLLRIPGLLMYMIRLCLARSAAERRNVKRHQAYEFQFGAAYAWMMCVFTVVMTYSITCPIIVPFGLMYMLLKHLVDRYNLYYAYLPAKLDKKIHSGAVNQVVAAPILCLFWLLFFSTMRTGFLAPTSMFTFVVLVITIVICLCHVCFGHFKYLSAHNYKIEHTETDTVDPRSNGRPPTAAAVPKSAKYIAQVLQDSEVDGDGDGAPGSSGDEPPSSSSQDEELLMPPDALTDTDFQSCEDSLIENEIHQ
inactive: [1] 0.013 | [2] 0.002 | [3] -0.008 | [4] -0.021 | [5] 0.026 | [6] -0.061 | [7] 0.006 | [8] 0.004 | [9] 0.008 | [10] 0.047 | [11] 0.069 | [12] 0.059 | [13] -0.153 | [14] 0.052 | [15] 0.07 | [16] -0.008 | [17] -0.024 | [18] 0.001 | [19] -0.037 | [20] -0.021

XPO6 (UniProt Q96QU8)
Sequence of UniProt Q96QU8 (Q96QU8 whole entry, looked up): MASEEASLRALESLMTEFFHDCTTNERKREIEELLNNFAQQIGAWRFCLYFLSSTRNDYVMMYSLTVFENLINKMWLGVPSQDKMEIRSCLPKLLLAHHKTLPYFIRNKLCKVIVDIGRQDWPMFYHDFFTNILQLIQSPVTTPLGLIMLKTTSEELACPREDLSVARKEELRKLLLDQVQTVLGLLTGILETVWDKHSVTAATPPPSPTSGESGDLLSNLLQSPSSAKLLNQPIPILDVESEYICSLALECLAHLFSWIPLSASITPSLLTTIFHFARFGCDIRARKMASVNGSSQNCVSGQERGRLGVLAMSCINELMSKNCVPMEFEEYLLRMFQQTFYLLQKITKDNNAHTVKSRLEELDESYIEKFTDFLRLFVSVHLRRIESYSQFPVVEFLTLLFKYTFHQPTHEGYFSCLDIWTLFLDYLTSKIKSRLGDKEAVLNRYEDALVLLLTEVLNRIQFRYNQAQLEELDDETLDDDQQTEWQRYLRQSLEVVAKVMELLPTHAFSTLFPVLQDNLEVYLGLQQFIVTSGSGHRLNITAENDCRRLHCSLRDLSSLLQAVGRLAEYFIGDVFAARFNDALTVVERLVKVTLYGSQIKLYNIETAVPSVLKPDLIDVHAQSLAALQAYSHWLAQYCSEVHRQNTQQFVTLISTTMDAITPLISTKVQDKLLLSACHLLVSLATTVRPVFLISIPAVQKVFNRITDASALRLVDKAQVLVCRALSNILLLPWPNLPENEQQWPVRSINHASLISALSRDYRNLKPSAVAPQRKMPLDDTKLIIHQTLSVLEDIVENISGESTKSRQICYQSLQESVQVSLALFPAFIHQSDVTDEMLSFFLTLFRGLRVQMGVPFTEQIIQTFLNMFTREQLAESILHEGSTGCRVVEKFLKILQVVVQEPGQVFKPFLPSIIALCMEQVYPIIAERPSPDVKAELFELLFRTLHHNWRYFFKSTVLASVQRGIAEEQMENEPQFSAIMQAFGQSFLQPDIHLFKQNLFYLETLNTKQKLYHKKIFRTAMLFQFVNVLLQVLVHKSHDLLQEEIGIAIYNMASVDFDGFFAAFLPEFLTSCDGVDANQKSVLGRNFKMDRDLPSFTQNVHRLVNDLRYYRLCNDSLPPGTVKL
inactive: [1] 0.057 | [2] -0.05 | [3] -0.143 | [4] -0.148 | [5] -0.109 | [6] 0.027 | [7] -0.001 | [8] -0.117 | [9] -0.111 | [10] 0.092 | [11] 0.068 | [12] -0.103 | [13] -0.154 | [14] -0.118 | [15] 0.025 | [16] 0.048 | [17] 0.085 | [18] 0.01 | [19] 0.099 | [20] -0.038

VPS28 (UniProt Q9UK41)
Sequence of UniProt Q9UK41 (Q9UK41 whole entry, looked up): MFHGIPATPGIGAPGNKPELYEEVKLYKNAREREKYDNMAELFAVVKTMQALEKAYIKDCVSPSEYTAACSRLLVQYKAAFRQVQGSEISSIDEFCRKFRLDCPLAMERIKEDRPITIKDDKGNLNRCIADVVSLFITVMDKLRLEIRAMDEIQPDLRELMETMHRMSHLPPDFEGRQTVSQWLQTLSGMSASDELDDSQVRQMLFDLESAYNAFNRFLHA
inactive: [1] -0.017 | [2] -0.021 | [3] -0.153 | [4] -0.063 | [5] -0.209 | [6] -0.019 | [7] 0.01 | [8] 0.006 | [9] -0.051 | [10] 0.046 | [11] -0.059 | [12] -0.079 | [13] -0.177 | [14] -0.055 | [15] 0.064 | [16] 0.052 | [17] 0.122 | [18] 0.058 | [19] -0.001 | [20] -0.012

VPS13B (UniProt Q7Z7G8)
inactive: [1] -0.075 | [2] -0.012 | [3] -0.005 | [4] 0.049 | [5] 0.047 | [6] -0.004 | [7] 0.005 | [8] 0.029 | [9] 0.037 | [10] 0.01 | [11] -0.064 | [12] -0.033 | [13] -0.069 | [14] -0.039 | [15] -0.033 | [16] 0.041 | [17] 0.018 | [18] 0.038 | [19] -0.043 | [20] -0.03

UBC (UniProt P0CG48)
Sequence of UniProt P0CG48 (P0CG48 whole entry, looked up): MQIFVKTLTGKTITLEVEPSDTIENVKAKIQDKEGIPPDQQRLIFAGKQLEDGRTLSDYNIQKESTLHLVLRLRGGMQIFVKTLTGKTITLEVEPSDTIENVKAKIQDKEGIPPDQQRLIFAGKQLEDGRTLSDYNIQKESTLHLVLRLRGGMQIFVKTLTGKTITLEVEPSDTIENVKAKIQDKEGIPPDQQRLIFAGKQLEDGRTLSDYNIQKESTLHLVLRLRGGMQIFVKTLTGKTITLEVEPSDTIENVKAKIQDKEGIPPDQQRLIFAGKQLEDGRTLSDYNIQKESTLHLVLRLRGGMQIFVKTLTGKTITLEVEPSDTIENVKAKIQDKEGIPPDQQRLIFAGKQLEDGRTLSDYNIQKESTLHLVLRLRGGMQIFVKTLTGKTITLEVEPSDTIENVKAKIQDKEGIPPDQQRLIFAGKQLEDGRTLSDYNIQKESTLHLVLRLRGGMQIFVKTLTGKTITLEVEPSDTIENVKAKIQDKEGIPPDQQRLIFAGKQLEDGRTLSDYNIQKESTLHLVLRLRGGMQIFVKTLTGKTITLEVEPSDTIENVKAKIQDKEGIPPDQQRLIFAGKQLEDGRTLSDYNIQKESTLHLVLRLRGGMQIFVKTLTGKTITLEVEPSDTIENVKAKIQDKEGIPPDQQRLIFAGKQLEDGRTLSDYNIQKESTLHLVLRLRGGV
inactive: [1] 0.055 | [2] -0.156 | [3] 0.116 | [4] 0.013 | [5] 0.02 | [6] -0.025 | [7] 0.003 | [8] 0.07 | [9] -0.051 | [10] 0.005 | [11] -0.003 | [12] -0.022 | [13] 0.214 | [14] 0.01 | [15] -0.023 | [16] -0.11 | [17] -0.13 | [18] -0.076 | [19] -0.117 | [20] -0.068

WDR62 isoform 4 (UniProt O43379)
inactive: [1] -0.193 | [2] 0.016 | [3] -0.149 | [4] -0.041 | [5] -0.107 | [6] -0.083 | [7] 0.009 | [8] 0.032 | [9] 0.002 | [10] 0.024 | [11] -0.07 | [12] -0.099 | [13] -0.052 | [14] -0.038 | [15] 0 | [16] 0.05 | [17] 0.054 | [18] 0.073 | [19] 0.01 | [20] -0.07
